# Laboratory results reported in PubChem BioAssay (NCATS).
# Records with an inconclusive call do not appear. Values without a mark were called inactive. Calls come from the whole dose curve.
# Experiment: Cell Viability - SK-N-SH (AID 435);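 note: compound exposure lasted 40 h at 37 °C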
# Settings: SK-N-SH neuroblastoma cell viability qHTS
# Source text: NIH Chemical Genomics Center [NCGC]
# NIH Molecular Libraries Screening Centers Network [MLSCN]
# National Institutes of Environmental Health Sciences [NIEHS]
# National Toxicology Program [NTP]
# We have developed a 1536-well cell-based assay for quantitative high throughput screening (qHTS) against a number of cell lines to determine in vitro cytotoxicity of small molecules. This particular assay uses the SK-N-SH cell line which is derived from human neuroblastoma.
# NCGC Assay Protocol Summary:
# The CellTiter-Glo luminescent cell viability assay (Promega) is a homogeneous method to measure the number of viable cells in culture. The end point readout of this assay is based on quantitation of intracellular ATP, an indicator of metabolic activity, using the luciferase reaction. Luciferase catalyzes the oxidation of beetle Luciferin to oxyluciferin and light in the presence of ATP. The luminescent signal is proportional to amount of ATP present.
# Using the CellTiter-Glo luminescent cell viability assay, the amount of cellular ATP was measured in the SK-N-SH cell line with complete culture medium following compound treatment for 40 hours. The assay was performed in opaque white Kalypsys 1536-well plates. In the screen, tamoxifen and doxorubicin were used as positive controls. Library compounds were measured for their ability to cause acute toxicity in the cell line, as reflected by a decrease in intracellular ATP levels, in a concentration-dependent manner. Data were normalized to the controls for basal activity (DMSO only) and 100% inhibition (100 uM tamoxifen). AC50 values were determined from concentration-response data modeled with the standard Hill equation.
# qHTS protocol fo CellTiter Glo SK-N-SH cellular assay
# [Step] [Parameter] [Value] [Description]
# 1. Reagent; 5 uL; 1500 SK-N-SH cells/well
# 2. Time; 5 hr; 37 °C incubation
# 4. Controls; 23 nL; Tamoxifen 0.34 uM to 100 uM & Doxorubicin 0.02 nM to 100 uM
# 5. Time; 40 hr; 37 °C incubation
# 6. Reagent; 5 uL; CellTiter Glo reagent
# 7. Time; 20 min; Room Temperature
# 8. Detection; Luminescence; Viewlux plate reader
# Keywords: cell viability, cytotoxicity, SK-N-SH cell line, luminescence, NTPHTS, NTPHTS_NCGC, NIEHS, EPA, DSSTox, MLSMR, MLSCN, NIH Roadmap, qHTS, NCGC
# Potency is the fitted concentration of half-maximal effect.
row,SMILES,Potency
1,CCCCC(CC)COC(=O)c1ccc(N(C)C)cc1 (stereo not drawn),> 92 µM
2,C/C=C/c1ccc(O)c(OC)c1,> 92 µM
3,COc1ccc(C(=O)c2ccccc2)c(O)c1,> 92 µM
4,NC(=O)c1ccccc1O,> 92 µM
5,C=C[C@H]1CN2CC[C@H]1C[C@@H]2[C@@H](O)c1ccnc2ccc(OC)cc12,> 92 µM
6,CCOc1ccccc1C(N)=O,> 92 µM
7,COc1ccc(C(Cl)=C(c2ccc(OC)cc2)c2ccc(OC)cc2)cc1,> 92 µM
8,COc1cc([C@H]2Oc3cc([C@H]4Oc5cc(O)cc(O)c5C(=O)[C@@H]4O)ccc3O[C@@H]2CO)ccc1O,> 92 µM
9,CCOc1ccc(NC(C)=O)cc1,> 92 µM
10,OC[C@H]1O[C@@H]2O[C@H]3[C@H](O)[C@@H](O)[C@@H](O[C@H]4[C@H](O)[C@@H](O)[C@@H](O[C@H]5[C@H](O)[C@@H](O)[C@@H](O[C@H]6[C@H](O)[C@@H](O)[C@@H](O[C@H]7[C@H](O)[C@@H](O)[C@@H](O[C@H]8[C@H](O)[C@@H](O)[C@@H](O[C@H]1[C@H](O)[C@H]2O)O[C@@H]8CO)O[C@@H]7CO)O[C@@H]6CO)O[C@@H]5CO)O[C@@H]4CO)O[C@@H]3CO,> 92 µM
11,CCCN(CCC)S(=O)(=O)c1ccc(C(=O)O)cc1,> 92 µM
12,O=C(O)c1ccc(S(=O)(=O)N(Cl)Cl)cc1,> 92 µM
13,NCCNc1cccc2ccccc12,> 92 µM
